From paper PMC3218832

Experiments:
Test in all cases: protein binding microarray; high values mean tight binding
Details in all cases: dsDNA, one strand shown
RELARELA (p65 homodimer) = RELARELA (p65 homodimer) (Homo sapiens, UniProt Q04206 1-307)
p50p50 homodimer = p50p50 homodimer (Homo sapiens, UniProt P19838 7-356)
p52p52 homodimer = biological target: T1, p52p52 homodimer (Homo sapiens, UniProt Q00653 4-332)
T1 sequence: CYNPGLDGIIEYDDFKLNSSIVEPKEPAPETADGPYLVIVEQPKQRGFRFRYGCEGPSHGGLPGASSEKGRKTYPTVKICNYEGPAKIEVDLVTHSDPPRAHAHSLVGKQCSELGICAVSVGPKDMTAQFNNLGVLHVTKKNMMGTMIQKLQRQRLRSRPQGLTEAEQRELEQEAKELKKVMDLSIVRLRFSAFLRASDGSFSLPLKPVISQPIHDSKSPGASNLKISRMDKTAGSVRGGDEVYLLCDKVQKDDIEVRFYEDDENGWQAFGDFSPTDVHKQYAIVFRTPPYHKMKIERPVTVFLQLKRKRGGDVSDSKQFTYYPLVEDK

[1] = biological target: RELA (p65) subunit of heterodimer;p50 subunit (Homo sapiens;Homo sapiens, UniProt Q04206;P19838 1-307;7-356)
[2] = biological target: RELA (p65) subunit of heterodimer;p52 subunit (Homo sapiens;Homo sapiens, UniProt Q04206;Q00653 1-307;4-332)
RELB subunit;p50 subunit = RELB subunit;p50 subunit (Homo sapiens;Homo sapiens, UniProt Q01201;P19838 120-401;7-356)
RELB subunit;p52 subunit = biological target: T2, RELB subunit;p52 subunit (Homo sapiens;Homo sapiens, UniProt Q01201;Q00653 120-401;4-332)
T2 sequence 1: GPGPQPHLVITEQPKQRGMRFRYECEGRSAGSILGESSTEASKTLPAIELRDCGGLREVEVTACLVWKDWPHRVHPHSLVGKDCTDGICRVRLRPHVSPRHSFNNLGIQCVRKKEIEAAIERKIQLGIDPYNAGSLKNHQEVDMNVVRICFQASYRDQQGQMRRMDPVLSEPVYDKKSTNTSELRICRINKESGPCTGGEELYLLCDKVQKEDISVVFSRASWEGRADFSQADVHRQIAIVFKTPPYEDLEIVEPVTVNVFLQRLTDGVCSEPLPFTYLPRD
T2 sequence 2: T1 sequence

[3] = biological target: C-Rel subunit;p50 subunit (Homo sapiens;Homo sapiens, UniProt Q04864;P19838 1-285;7-356)
[4] = biological target: T3, C-Rel subunit;p52 subunit (Homo sapiens;Homo sapiens, UniProt Q04864;Q00653 1-285;4-332)
T3 sequence 1: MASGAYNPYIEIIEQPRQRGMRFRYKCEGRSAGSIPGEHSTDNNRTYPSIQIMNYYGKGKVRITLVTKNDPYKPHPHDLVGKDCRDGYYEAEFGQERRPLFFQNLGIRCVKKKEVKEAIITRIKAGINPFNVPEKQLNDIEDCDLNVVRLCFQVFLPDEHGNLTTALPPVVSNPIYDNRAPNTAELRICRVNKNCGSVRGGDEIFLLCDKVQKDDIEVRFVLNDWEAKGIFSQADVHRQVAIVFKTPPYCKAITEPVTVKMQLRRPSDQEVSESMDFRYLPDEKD
T3 sequence 2: T1 sequence

Sequence of p50p50 homodimer (P19838 7-356): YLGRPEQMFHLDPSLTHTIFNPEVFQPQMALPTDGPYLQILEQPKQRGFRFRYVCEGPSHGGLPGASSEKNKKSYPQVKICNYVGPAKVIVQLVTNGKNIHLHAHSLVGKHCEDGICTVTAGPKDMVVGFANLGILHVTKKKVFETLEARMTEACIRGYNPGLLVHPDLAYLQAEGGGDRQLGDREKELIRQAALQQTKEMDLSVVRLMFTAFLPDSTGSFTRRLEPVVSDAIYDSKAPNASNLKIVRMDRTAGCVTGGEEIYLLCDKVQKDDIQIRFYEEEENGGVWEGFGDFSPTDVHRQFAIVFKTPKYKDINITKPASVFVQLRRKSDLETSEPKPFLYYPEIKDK
Sequence of RELARELA (p65 homodimer) (Q04206 1-307): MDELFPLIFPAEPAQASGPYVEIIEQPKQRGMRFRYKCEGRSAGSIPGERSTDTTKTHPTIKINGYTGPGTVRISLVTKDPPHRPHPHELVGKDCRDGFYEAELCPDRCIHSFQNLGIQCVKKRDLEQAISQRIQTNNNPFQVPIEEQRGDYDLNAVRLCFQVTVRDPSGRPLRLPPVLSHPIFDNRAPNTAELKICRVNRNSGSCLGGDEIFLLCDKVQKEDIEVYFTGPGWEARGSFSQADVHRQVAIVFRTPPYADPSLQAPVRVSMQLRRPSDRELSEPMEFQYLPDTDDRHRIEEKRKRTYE
Sequence of RELA (p65) subunit of heterodimer;p50 subunit (Q04206 1-307, chain 1 of 2): as the sequence (Q04206 1-307) above
Sequence of RELA (p65) subunit of heterodimer;p50 subunit (P19838 7-356, chain 2 of 2): as the sequence (P19838 7-356) above

Sequence	binding signal (RELARELA (p65 homodimer)) [z-score]	binding signal (p50p50 homodimer) [z-score]	binding signal (p52p52 homodimer) [z-score]	binding signal [1] [z-score]	binding signal [2] [z-score]	binding signal (RELB subunit;p50 subunit) [z-score]	binding signal (RELB subunit;p52 subunit) [z-score]	binding signal [3] [z-score]	binding signal [4] [z-score]
GAGGATTCCCC	2	1.1	2.67	2.18	2.19	2.43	2.09	1.54	2.11
GAGAACTCCCC	0.725	1.15	1.06	1.34	1.05	1.1	0.794	0.916	0.92
AAGGACTCCCC	0.78	0.758	0.493	0.844	0.665	0.692	0.442	0.76	0.388
AGAAATACCCT	0.554	1.28	1.33	1.55	1.35	1.21	1.27	0.817	1.68
GAGGTGGTCCT	-0.284	-0.198	-0.03	-0.746	-0.496	-0.46	-0.352	-1.08	-0.521
AAGAACCCCCT	-0.175	1.5	1.86	2.09	1.57	2.18	2.07	1.44	1.48
AAAAACCTCCC	0.0581	0.2	-0.135	0.166	-0.13	0.0831	0.117	0.28	0.0846
CGATACCTCCC	-0.139	-0.527	-0.392	-0.477	-0.641	-0.466	-0.506	-0.897	-0.543
CAAAGGGTCCC	-0.377	-0.186	-0.0557	-0.357	-0.288	0.0439	-0.0611	-0.397	-0.359
AAGGACGCCCT	-0.995	-2.2	-0.8	-0.915	-0.945	-1.1	-0.803	-1.23	-0.928
CAGGTGTTCCC	0.518	0.0166	0.0698	-0.00537	0.153	-0.0984	-0.0353	0.188	0.359
AAATAACCCCC	0.321	1.39	1.6	1.69	1.48	1.69	1.68	1.32	1.39
GAGAATTCCCT	1.81	1.39	2.1	1.68	1.6	1.65	1.74	1.43	1.33
CAATACTTCCT	-0.118	-1.09	-0.562	-0.687	-0.787	-1.04	-0.781	-0.77	-0.829
AAAGTCCCCCT	0.889	1.59	1.86	2.31	1.72	2.26	2.4	1.7	1.82
CGAGTTGCCCC	0.677	0.0517	-0.0293	0.542	0.31	0.428	0.407	0.855	0.564
GGGGGTGCCCC	1.45	0.814	3.15	2.21	2.88	2.52	2.27	1.67	2.5
AGAGACACCCC	-0.871	-0.237	-0.229	-0.459	-0.359	-0.257	0.00668	-0.227	-0.484
AAGTGCTCCCT	-0.204	-0.136	-0.291	-0.382	-0.51	-0.322	-0.434	-0.836	-0.646
CAAATTACCCT	0.402	1.05	0.802	0.662	0.929	0.64	0.781	0.509	0.784
GAAGGCGTCCC	-0.376	-0.0302	-0.0163	-0.134	-0.134	0.147	0.216	-0.0533	-0.265
GAGATTACCCT	0.00649	0.801	0.46	0.604	0.372	0.519	0.477	0.426	0.377
AAAAGTCTCCC	0.0565	0.0889	-0.045	0.215	0.0155	0.205	0.142	0.0274	-0.177
AGGAATATCCC	1.97	0.155	0.511	0.866	0.83	0.0984	0.231	0.402	0.834
CAGAGTATCCT	-0.548	-1.79	-0.651	-0.987	-1	-1.11	-0.991	-1.45	-1
CAAGGCCCCCT	-1.53	0.645	0.212	0.0559	0.254	0.314	0.508	-0.126	-0.139
CGAGGTGCCCT	-0.746	-1.52	-0.61	-0.798	-0.84	-0.973	-0.87	-1.16	-0.789
GGAAAGATCCT	-0.0836	-1.25	-0.674	-0.749	-0.654	-0.932	-0.789	-0.978	-0.449
GAATTAGTCCT	0.155	-1.6	-0.565	-0.821	-0.862	-0.954	-0.767	-0.711	-0.848
GAAAGCTCCCC	-0.0663	0.67	0.244	0.536	0.231	0.445	0.294	0.317	0.189
